In PubChem BioAssay (NCATS):
Inconclusive results are not listed. Active and inactive are the calls of the source. The call rests on the fitted dose curve; in most records, active means well fitted curve in the direction sought with a large enough effect; inconclusive means small, poorly fitted or top-dose-only effect, or another doubt; inactive means no such curve, though single readings can be large or run the other way.

Target: Thioredoxin reductase 1, cytoplasmic (Rattus norvegicus) (UniProt O89049)
Assay: qHTS Assay for Substrates of Mammalian Selenoprotein Thioredoxin Reductase 1 (TrxR1) (AID 488772);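 further: 0% is about no effect; a drop in NADPH fluorescence below the no-compound background marks a TrxR1 substrate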
Conditions: purified TrxR1, NADPH consumption substrate assay; series mostly up to 57.1 µM; activity change, negative = NADPH consumption: at the top concentration
Source text: The selenoprotein thioredoxin reductase (TrxR; EC 1.8.1.9) is a FAD containing homodimeric pyridine nucleotide-disulfide oxidoreductase with many cellular roles. Together with NADPH and its prime substrate thioredoxin (Trx), the enzyme forms the core of the Trx system. The mammalian Trx system exerts a wide spectrum of functions including redox regulation, antioxidant defense, regulation of transcription factors as well as support of cell growth and replication. Many of these functions involve the reduction of Trx, which may subsequently reduce a number of different substrates including ribonucleotide reductase, peroxiredoxins or NFkB. Mammalian TrxR itself also has a broad substrate specificity, reducing both protein and non-protein substrates, including low molecular weight compounds such as dehydroascorbate, lipoic acid, ubiquinone, and juglone. In addition, several drugs in clinical use for anticancer treatment are indeed known to target TrxR1.
This BioAssay is a validation of an NADPH fluorescence-based, dual-purpose qHTS rTrxR1 assay designed to find potential inhibitors and substrates of rTrxR1. For this particular BioAssay, actives are potential substrates. See related BioAssay for inhibitors data deposition.
Assay protocol: 2 uL of reagents (buffer in column 4 as negative control and 90 nM rTrxR1 in columns 1-3 and 5-48) were dispensed into Greiner black solid-bottom 1,536-well assay plates, followed by 1 uL of NADPH (400 uM final concentration) to each well. The plates were centrifuged at 1000 rpm for 15 seconds and subsequently incubated for 5 min at room temperature (~22 deg C) to allow for rTrxR1 reduction. Compounds (23 nL) were then transferred via Kalypsys pin tool equipped with 1536-pin array (10 nL slotted pins, V&P Scientific, San Diego, CA). In addition, a duplicate 2-fold serial dilution of the control compounds auranofin, a known gold-based TrxR1 inhibitor, and juglone (5-hydroxy-1,4-naphthoquinone), a natural TrxR1 substrate, were pin-transferred to columns 2 and 3, respectively. After incubation for 15 min at room temperature (~22 deg C), 1 uL of selenite (400 uM final concentration) were dispensed to each well. The plate was immediately transferred to a ViewLux high-throughput CCD imager (PerkinElmer), wherein kinetic measurements of NADPH fluorescence (Ex 340 nm, Em 450 nm) were acquired (8 minute kinetic read, see Table 1). Read 1 was utilized to assess the capacity of a compound to serve as an rTrxR1 substrate, i.e. a decrease in NADPH fluorescence compared to the no-compound background is an indication of a substrate behavior for that particular compound. For inhibitory activity of a compound, delta values, computed as the difference in fluorescence intensity between the first and last reads of an 8-minute time kinetic window, were used. All reagents were diluted in an assay buffer consisting of 50 mM Tris-HCl, pH 7.5, 2 mM EDTA, and 0.01% Tween-20.
Throughout the screen, reagent bottle and all liquid lines were made light-tight to minimize reagent degradation. All screening operations were performed on a fully integrated robotic system (Kalypsys, San Diego, CA) containing one RX-130 and two RX-90 anthropomorphic robotic arms (Staubli, Duncan, SC). Library plates were screened starting from the lowest and proceeding to the highest concentration, and a 'double-pinning' step of the highest concentration was required to access higher concentrations of compounds. Vehicle-only plates, with DMSO being pin-transferred to the columns 5-48, were inserted uniformly at the beginning and the end of each library in order to monitor and record any shifts in the background, which can be affected by reagent dispensers or loss in enzyme activity over time. Screening data were corrected, normalized, and concentration-effect relationships were derived by using publicly-available curve fitting algorithms developed in-house (http://ncgc.nih.gov/pub/openhts).

Sequence of Thioredoxin reductase 1, cytoplasmic (Rattus norvegicus) (O89049 whole entry, looked up): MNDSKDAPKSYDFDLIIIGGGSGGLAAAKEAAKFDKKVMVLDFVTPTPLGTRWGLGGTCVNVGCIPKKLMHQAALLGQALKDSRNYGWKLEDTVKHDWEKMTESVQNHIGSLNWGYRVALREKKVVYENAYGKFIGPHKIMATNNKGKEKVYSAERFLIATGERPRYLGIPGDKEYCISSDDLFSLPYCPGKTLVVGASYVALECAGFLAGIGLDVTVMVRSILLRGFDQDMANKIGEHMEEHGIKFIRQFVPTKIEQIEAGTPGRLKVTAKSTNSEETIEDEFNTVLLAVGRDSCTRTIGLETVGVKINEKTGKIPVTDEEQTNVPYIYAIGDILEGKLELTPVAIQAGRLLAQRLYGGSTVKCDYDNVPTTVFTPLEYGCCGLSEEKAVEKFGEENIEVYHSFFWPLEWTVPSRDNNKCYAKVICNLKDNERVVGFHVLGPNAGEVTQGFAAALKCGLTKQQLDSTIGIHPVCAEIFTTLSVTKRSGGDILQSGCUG

| Compound | activity change, negative = NADPH consumption |
| --- | --- |
| CNCCC=C1c2ccccc2CCc2ccccc21 | -3.7% (inactive) |
| COc1cc(NS(C)(=O)=O)ccc1Nc1c2ccccc2nc2ccccc12 | 9.07% (inactive) |
| CC(CCc1ccccc1)NCC(O)c1ccc(O)c(C(N)=O)c1 (stereo not given) | 42.7% (inactive) |
| CNCCC(Oc1ccccc1C)c1ccccc1 (stereo not given) | -4.7% (inactive) |
| COc1cc2c(cc1O)CC[C@@H]1[C@@H]2CC[C@]2(C)[C@@H](O)CC[C@@H]12 | -4.2% (inactive) |
| CC(=O)O[C@H]1C[C@@H]2CC[C@@H]3[C@H](CC[C@@]4(C)[C@H]3C[C@H]([N+]3(C)CCCCC3)[C@@H]4OC(C)=O)[C@@]2(C)C[C@@H]1[N+]1(C)CCCCC1 | 3.02% (inactive) |
| Oc1ccc(O)cc1 | -8.51% (inactive) |
| COC(=O)[C@H]1[C@H]2C[C@H]3c4[nH]c5ccccc5c4CCN3C[C@H]2CC[C@@H]1O | -7.49% (inactive) |
| CC(C)COC(=O)OCN1C(=O)CN(CCN2CC(=O)N(COC(=O)OCC(C)C)C(=O)C2)CC1=O | -8.55% (inactive) |
| N[C@H](CO)C(=O)O | -10.7% (inactive) |
| C[N+]1(CCCCC[N+]2(C)CCCC2)CCCC1 | 2.31% (inactive) |
| Nc1cc(Cl)c(NC2=NCCN2)c(Cl)c1 | -12.1% (inactive) |
| CCC(NC(C)C)C(O)c1ccc(O)c(O)c1 (stereo not given) | -13.3% (inactive) |
| CC(C)C[C@H]1C(=O)N2CCC[C@H]2[C@]2(O)O[C@](NC(=O)[C@@H]3C=C4c5cccc6[nH]c(Br)c(c56)C[C@H]4N(C)C3)(C(C)C)C(=O)N12 | 1.92% (inactive) |
| O=C(O)c1cc2cc(Cc3cccnc3)ccc2o1 | -11.3% (inactive) |
| CC1(C)CCC(NC(=O)[C@@H](N)CCC(=O)O)CC1 | -9.32% (inactive) |
| C[C@@H]1C(=O)NC2=Nc3cccc(Cl)c3CN21 | -3.68% (inactive) |
| C1CCc2nnnn2CC1 | -3.12% (inactive) |
| CN1C2CCC1CC(OC(=O)c1c[nH]c3ccccc13)C2 (stereo not given) | -7.47% (inactive) |
| CCCn1c(=O)[nH]c(=O)c2[nH]cnc21 | -4.94% (inactive) |
| O=C1CCC(c2ccc(-n3ccnc3)cc2)=NN1 | 1.63% (inactive) |
| C[C@]12CC[C@@H]3c4ccc(O)cc4CC[C@H]3[C@@H]1CC[C@@H]2O | -10.2% (inactive) |
| CC[C@H](C)C(=O)O[C@H]1CCC=C2C=C[C@H](C)[C@H](CC[C@@H]3C[C@@H](O)CC(=O)O3)[C@H]21 | -11.2% (inactive) |
| CCCC1O[C@@H]2C[C@H]3[C@@H]4CCC5=CC(=O)C=C[C@]5(C)[C@H]4[C@@H](O)C[C@]3(C)[C@]2(C(=O)CO)O1 (stereo not given in full) | -3.2% (inactive) |
| N[C@@H](Cc1cnc[nH]1)C(=O)O | -2.04% (inactive) |
